# From the supplement of paper PMC6555819
# Key:
# Experiment in all cases: PBM binding z-score (relative to random genomic background probes); higher = stronger binding; sequences stand for … in GC…GCGATTGACAGCGTAGAATGAAGG
# [1] = tested on: PPARg:RXRa DBDmut IVT, anti-RXR (DBD mutation: RXRa K156A/R161A, NR concentration 270 nM, RXRa partner concentration 90 nM)
# Outline: (§1)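 Binding z-scores were set against random background probes. The data came from custom Agilent 4×180K protein-binding microarrays carrying double-stranded probes with 34-nt variable regions, incubated 1 h with ligand-free nuclear receptor dimers. Partner-specific antibodies detected binding, and scanned fluorescence was regression-normalized.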
# [2] = tested on: PPARg:RXRa IVT, anti-PPARg (NR concentration 270 nM, RXRa partner concentration 90 nM)
# Outline: as §1
# [3] = tested on: PPARg DBDmut:RXRa IVT, anti-PPARg (DBD mutation: PPARg1 K132A/R137A, NR concentration 270 nM, RXRa partner concentration 90 nM)
# Outline: as §1
# [4] = tested on: PPARg DBDmut IVT, anti-PPARg (DBD mutation: PPARg1 K132A/R137A, NR concentration 270 nM)
# Outline: as §1
# [5] = tested on: PPARg homodimer (NR concentration 180 nM)
# Outline: as §1
# [6] = tested on: PXR:RXRa (NR concentration 270 nM, RXRa partner concentration 90 nM)
# Outline: as §1
# [7] = tested on: PXR homodimer (NR concentration 270 nM)
# Outline: as §1
# [8] = tested on: RARa:RXR (NR concentration 270 nM, RXRa partner concentration 90 nM)
# Outline: as §1
# [9] = tested on: RARa homodimer (NR concentration 270 nM)
# Outline: as §1
# [10] = tested on: RARb:RXRa (NR concentration 270 nM, RXRa partner concentration 90 nM)
# Outline: as §1
Sequence,PBM binding z-score [1],PBM binding z-score [2],PBM binding z-score [3],PBM binding z-score [4],PBM binding z-score [5],PBM binding z-score [6],PBM binding z-score [7],PBM binding z-score [8],PBM binding z-score [9],PBM binding z-score [10]
AATACAGTGTCATCGTAGGCCAGAGTACGCACAG,0.125,1.2,1.33,-0.183,-0.106,0.441,-0.156,0.969,0.337,1.21
GCTGCTAGGTCAGCTGATGGTCAGCTAAAGCTCG,3.51,2.35,-1.32,-1.88,0.56,-0.015,-1.12,0.983,-1.22,3.57
GCTATTAGTTGAAAGGGCCACCGAATGATTCTCG,0.635,-0.116,0.0939,-0.248,0.586,-0.34,-0.184,-0.0438,0.309,1.02
ATCTCTAGGTAACCACGTTCAGTGAATGCCGAAC,2.95,2.6,1.15,0.998,0.238,-0.177,0.023,-0.2,0.526,0.324
AGTCAAAGTACATCTAGGTAACGTAAGATATGCT,0.968,2.23,0.568,1.11,-0.552,-0.0859,0.334,-0.223,0.0853,0.801
ATATCTAGGTAACCAAGTTCAGTGAATGCCGAAC,6.87,6.81,1.28,1.43,1.06,2.01,1.85,0.933,0.953,1.39
TCATATAGGTAAACAGGTGAAAATCCGTAAGTTA,4.38,4.3,1.27,0.925,1.28,1.18,0.297,1.4,1.83,0.846
CCTTACGGGTCACTCGAGGTTATAGCATCGGAGT,2.22,3.7,0.422,0.0524,1.69,5.71,0.375,3.69,0.443,3.91
CGAACTAGGTCAGAACAGCACAGTGAAGGATGAT,7.06,7,0.891,0.278,0.531,0.247,-0.0288,0.419,0.0797,2.92
AGTCAAAGTTCACTAGGTAACGCAAGATTCAGCT,3.01,4.84,0.915,1.01,2.5,3.77,2.6,3.32,1.39,4.93
ATCTCTAGGTAAAGGTTCAGTGAATCCCGAGGAT,2.8,3.07,1.06,0.461,0.615,0.795,0.0698,0.886,0.514,1.32
CGAACTTGGTCATCCAGGACAGTGAATACATTGA,1.09,1.08,0.648,0.367,-0.34,0.166,0.269,0.326,-0.093,1.23
CGGACTAGGTCATTGACAGGACAGTGAATAGTAA,7.36,7.62,1.48,0.689,1.1,1.6,0.0677,2.12,0.305,3.53
CCTCGGACGACAGAAGGTCAGAGCTGTCCGCTTT,-0.0338,-0.307,-1.28,-2.04,1.12,1.35,-0.144,2.01,-0.163,2.67
ATCTCGAGGTAAGACTCAGTTCAGTGAAGAACGC,-0.399,0.378,0.239,0.502,0.135,1.38,0.899,0.133,-0.44,0.228
GGAACGTGGGCAAGTTGATAGCAGAGTTTGATGG,0.19,-0.544,-0.762,-0.713,-0.313,-0.46,0.121,-0.634,-0.639,-0.191
TCTATTAGTTGAAAGGCAACCGACGAGTCCGTTT,2.63,0.0769,0.573,-0.131,1.05,0.694,0.704,0.467,1.11,0.44
TTAACAAGGTGAGCTGAGGTCGTTGATCCAACTC,1.96,2.33,-0.0875,0.378,-0.141,4.89,0.519,1.62,-0.64,1.66
ATATGTAGGTTATCGGGTCGTTCAGTTTGCGCAT,7.3,6.87,1.68,1.58,1.6,1.91,2.09,1.62,1.26,1.42

Sequence,PBM binding z-score [1],PBM binding z-score [2],PBM binding z-score [3],PBM binding z-score [4],PBM binding z-score [5],PBM binding z-score [6],PBM binding z-score [7],PBM binding z-score [8],PBM binding z-score [9],PBM binding z-score [10]
TCTGCTAGGTCAACGATGTTCAGCTAATCTGCTA,4.36,4.43,0.0539,0.546,0.745,1.4,-0.689,2,-0.343,4.15
CCTACTGGGCCATCAGGGCATTGATATCAACGTT,3.95,3.99,0.633,0.588,-0.00622,-0.679,-0.548,-0.889,-0.828,0.358
CAGCCTAGGTCAGGGCCTGTATAGGAGGAACGTT,1.45,1.31,-0.895,-1.4,0.134,0.236,-0.76,0.971,-1.2,3.33
GCTAGGAGGACAAGGTCAGAGCTTTGTCCGTAGA,1.13,1.17,-0.92,-1.52,0.32,1.57,-0.305,1.89,-1.07,3.41
TAGCCTAGGGCATGGGCCAGTATACCACGCGAAC,-0.924,0.59,-0.344,-0.519,-0.284,-0.477,-0.557,0.0195,-0.519,1.33
ATCCCTAGGTAAAAGTTCAGTGAATCCCGAGGAT,-0.636,1.17,-0.0921,0.662,0.927,1.97,1.19,1.18,0.513,2.16
ATCTCTAGGTAACCATGTTCAGTGAATGCCGAAC,3.64,2.88,0.786,1.37,0.698,0.218,0.202,0.406,0.844,0.355
AGAATAAGGTTATACGTAGATCAGGGAAGAAAGT,2.81,1.19,1.32,1.1,0.729,1.03,0.578,1.66,0.976,1.64
AGATTGAGGTTATACGTAGATCAGGGAAGAAAGT,2.54,1.38,1.05,1.23,0.726,1.23,0.75,1.7,0.422,1.28
CAAACTAGGTCACGAAAAGTCAAAGTCGAATGAC,8,9.2,4.41,4.13,2.52,2.27,0.426,3.44,0.939,4.58
AGTCAAAGTTCACTAGCTAACGTAAGATTCAGCT,-0.129,1.99,0.927,0.426,1.85,3.57,1.99,2.79,0.935,4.56
GCAGCTAGGTCAACTGATGGTCAGCTAAAGCTCG,4.33,4.15,-0.285,-1.01,1.13,1.2,-0.968,2.49,-0.66,4.24
TCTATTAGTTGAAGGGCAAACGACGAGTCCGTTT,2.81,0.694,0.606,0.592,1.18,1.25,1.12,1.22,1.02,1.72
TTACCAAGGTGAAGGTCGTTGACCCCTCTGTAGA,1.51,3.73,-0.0772,-0.567,2.99,4.73,0.313,5.73,0.145,2.87
CCTTACTGGTCACGAGGTTATAGCACGACGAGCG,1.37,2.01,1.13,0.311,1.78,1.55,0.447,2.19,1.15,2.46
TGTAGTTGGTCAAAGGTCACACACTCGAAATGCG,1.7,6.41,2.33,2.58,5.57,6.06,1.72,7.38,3.74,4.86
CCGTCTGGGGCAAGGTTACCATAACGCACAGCCA,1.75,2.43,-0.591,-1.54,0.46,0.036,-0.461,0.632,0.0974,1.72
GCTCGGAGGACAAGGGCAGAGCTTTGTCCGTAGA,-0.664,-0.527,-1.1,-1.88,-0.96,-0.518,-0.927,-0.516,-1.17,1.4
ACAGACAGGTGAGTGAAGCTAACTCAGCTGGACG,0.196,0.291,-0.859,-1.17,-1.1,-0.701,-0.552,-0.839,-0.721,0.276
